# From PubChem BioAssay (NCATS)
# Records with an inconclusive call do not appear. A call without a number means that no potency is given here. Active and inactive are the calls of the source. Calls come from the whole dose curve; as a rule, active = well fitted inhibition curve with a large enough effect; inconclusive = small, poorly fitted or top-dose-only effect; inactive = flat fitted curve, though single readings scatter.
# System: W2
# Test: qHTS profiling for inhibitors of Plasmodium falciparum proliferation (AID 504749); note: nearly all actives have a fitted effect of over 60% in size
# Conditions: P. falciparum in erythrocytes, SYBR Green DNA, 72 h; series mostly up to 28.7 µM
# Source text: NIH National Institute of Allergy and Infectious Diseases [NIAID] NIH Chemical Genomics Center [NCGC] MLPCN Grant: None Assay Provider: Xinzhuan Su, NIAID NCGC Assay Overview: Plasmodium falciparum is a virulent malarial parasite that kills 1-2 million people worldwide each year. Transmitted by mosquitoes, the sporozoite form of the parasite enters the blood stream to infect hepatocytes, where they become merozoites that infect red blood cells (erythrocytes). Within erythrocytes, merozoites begin a […] cycle of growth and division, after which the parasite is released to infect new red blood cells. Gametocytes, which form within erythrocytes as well, circulate in the bloodstream and are ingested by the mosquito, thereby completing the life cycle. To profile malarial isolates for differential chemical responses and to identify inhibitors of malarial growth, an assay that measures P. falciparum growth and replication within erythrocytes was employed. This assay uses a DNA binding fluorescent dye (SYBR Green) to detect parasite DNA following cell lysis. Because mature erythrocytes lack DNA, only Plasmodium-derived DNA is detected.
# NCGC Assay Protocol Summary: The SYBR Green viability assay was adapted from a method described previously (Plouffe et al., 2008). For screening 3 ul culture medium was dispensed into 1536 well black clear bottom plates (Aurora Biotechnologies) using a Multidrop Combi (Thermo Fisher Scientific Inc.), 23 nL compounds in DMSO were added by a pin tool (Kalypsys), and 5 ul of erythrocytes infected with P. falciparum (0.3% parasitemia, 2.5% hematocrit final concentration) were added. The plates were incubated at 37 C in a humidified incubator in 5% CO2 for 72 h, and 2 ul lysis buffer (20 mM Tris HCl, 10 mM EDTA, 0.16% saponin, 1.6% triton X, 10X SYBR Green I supplied as 10,000X […] by Invitrogen) was added to each well. The plates were mixed for 25 sec with gentle shaking and incubated overnight at room temperature in the dark. The following morning, fluorescence intensity at 485(14) nm excitation and 535(25) nm emission wavelengths was measured on an EnVision (Perkin Elmer) plate reader. Plate reads were normalized relative to the control inhibitor (0.29 uM artemisinin) and vehicle (DMSO) wells present on each plate and then corrected by an algorithm using vehicle-only control plates at the beginning and end of the compound plate stack.
# Potency is the fitted concentration of half-maximal effect.
row,Compound,Potency
1,C#C[C@]1(O)CC[C@H]2[C@@H]3CCC4=CC(=O)CCC4(C)[C@H]3CCC21C (stereo partly specified),inactive
2,Nc1nc(O)c(-c2ccccc2)o1,inactive
3,C#CC1(O)C=CC2C3CCC4=CC(=O)CCC4C3CCC21CC (stereo unspecified),6.01 µM (active)
4,CCCCCc1cc(O)c2c(c1)OC(C)(C)C1CC=C(C)CC21 (stereo unspecified),1.51 µM (active)
5,CC(=O)Oc1ccc2c3c1OC1[C@@H](OC(C)=O)C=C[C@H]4[C@H](C2)N(C)CC[C@]314 (stereo partly specified),inactive
6,CC1(C)S[C@@H]2[C@H](N)C(=O)N2C1C(=O)O (stereo partly specified),inactive
7,CN(C)C1C(=O)C(C(N)=O)C(=O)C2(O)C(=O)C3C(=O)c4c(O)cccc4C(C)(O)C3C(O)C12 (stereo unspecified),6.75 µM (active)
8,CCCCCCC(=O)O[C@H]1CC[C@H]2[C@@H]3CCC4CC(=O)C=C(C)[C@]4(C)[C@H]3CC[C@]12C (stereo partly specified),7.57 µM (active)
9,C[C@@H](N)[C@@H](O)c1ccc(O)c(O)c1,inactive
10,O=[N+]([O-])OC1CO[C@H]2C(O[N+](=O)[O-])COC12 (stereo partly specified),inactive
11,C#CCN1CC(=O)N(COC(=O)[C@@H]2[C@@H](C=C(C)C)C2(C)C)C1=O,inactive
12,OC[C@@H](O)[C@H]1O[C@@H]2OC(C(Cl)(Cl)Cl)O[C@H]2[C@H]1O (stereo partly specified),inactive
13,CC(=O)O[C@H]1C[C@H](O[C@H]2[C@@H](O)CC(O[C@H]3[C@@H](O)C[C@H](O[C@H]4CC[C@@]5(C)[C@H](CC[C@@H]6[C@@H]5CC[C@]5(C)[C@@H](C7=CC(=O)OC7)CC[C@]65O)C4)O[C@@H]3C)O[C@@H]2C)O[C@H](C)[C@H]1O[C@@H]1O[C@H](CO)[C@@H](O)[C@H](O)[C@H]1O (stereo partly specified),inactive
14,COC(C(=O)C(O)C(C)O)C1Cc2cc3cc(OC4CC(OC5CC(O)C(OC)C(C)O5)C(OC(C)=O)C(C)O4)c(C)c(O)c3c(O)c2C(=O)C1OC1CC(OC2CC(OC3CC(C)(O)C(OC(C)=O)C(C)O3)C(O)C(C)O2)C(O)C(C)O1 (stereo unspecified),0.426 µM (active)
15,CCC(=O)OC1(c2ccccc2)CCN(C)CC1C (stereo unspecified),3.79 µM (active)
16,CCCC(C)C1(CC)C(=O)NC(=S)NC1=O (stereo unspecified),9.53 µM (active)
17,OCC(O)[C@H]1O[C@@H]2O[C@H](C(Cl)(Cl)Cl)O[C@@H]2[C@H]1O (stereo partly specified),inactive
18,O=C1CC2OCC=C3CN4CC[C@]56c7ccccc7N1C5C2[C@H]3C[C@H]46 (stereo partly specified),3.38 µM (active)

row,Compound,Potency
1,C[C@]12CCC3C(CCC4=C(Cl)C(=O)CC[C@@]43C)C1CCC2O (stereo partly specified),inactive
2,COC(=O)C1C(OC(=O)c2ccccc2)CC2CCC1N2C (stereo unspecified),inactive
3,CCCCCC(O)C1C(=O)OC(C)C(O)\C=C/C=C\C=C/C=C\C=C(\C)C(O)C(O)C(O)CC(O)CC(O)CC(O)CC(O)CC1O (stereo unspecified),inactive
4,C[C@H](N)Cc1ccccc1,inactive
5,COc1ccc2c3c1O[C@H]1[C@@H](O)C=C[C@H]4C(C2)NCCC341 (stereo partly specified),inactive
6,C=CC[N+]1(C)CCC23c4c5ccc(O)c4O[C@H]2C(=O)CC[C@@]3(O)C1C5 (stereo partly specified),inactive
7,CN(C)[C@@H](Cc1ccccc1)c1ccccc1,4.78 µM (active)
8,C[C@]12C=CC(=O)C=C1CC[C@@H]1C2CC[C@]2(C)OC(=O)CCC12 (stereo partly specified),inactive
9,C[C@@H]1CC[C@H]2[C@@H](C)C(=O)O[C@@H]3OC4(C)CC[C@@H]1C32OO4 (stereo partly specified),0.003 µM (active)
10,CCOC(=O)c1cncn1[C@@H](C)c1ccccc1,1.81 µM (active)
11,C=C1Nc2ccccc2C(=O)N1c1ccccc1C,inactive
12,CN1C2CCC1C(C(=O)O)C(OC(=O)c1ccccc1)C2 (stereo unspecified),inactive
13,CCCN1CCCC2Cc3nc(N)ncc3CC21 (stereo unspecified),inactive
14,CCOC(=O)/C=C(C)/C=C/CC(C)CCCC(C)C (stereo unspecified),inactive
15,[S]=[Sb][S][Sb]=[S],inactive
16,CCN(CC)C(=O)N[C@@H]1C=C2c3cccc4[nH]cc(c34)C[C@H]2N(C)C1,5.36 µM (active)
17,CCC/C=C/C=C/C(=O)OC1/C(=C/C(=O)OC)CC2CC(C(C)O)OC(=O)CC(O)CC3CC(OC(C)=O)C(C)(C)C(O)(CC4C/C(=C/C(=O)OC)CC(/C=C\C(C)(C)C1(O)O2)O4)O3 (stereo unspecified),0.953 µM (active)
18,CC(CO)NC(=O)C1C=C2c3cccc4[nH]cc(c34)CC2N(C)C1 (stereo unspecified),inactive
